The campaign covered roughly 44,000 compounds. About 340 (0.77%) were called active. A call without a number means that no potency is given here. Inconclusive results (about 5%) are left out. The call rests on the fitted dose curve; in most records, active means well fitted inhibition curve with a large enough effect; inconclusive means small, poorly fitted or top-dose-only effect; inactive means flat fitted curve, though single readings scatter. The full list was thinned out, with actives kept by preference.
Assay: Acumen qHTS Assay for Inhibitors of the mTORC1 Signaling Pathway in MEF (Tsc2-/-, p53-/-) Cells: Sytravon; further: nearly all actives have a fitted effect of over 50% in size
Conditions: phospho-rpS6 immunofluorescence/PI, 24 h; series mostly up to 38.3 µM
Text: NIH Molecular Libraries Probe Production Centers Network [MLPCN] NIH Chemical Genomics Center [NCGC] MLPCN Grant: NS059428-01 Assay Submitter (PI): Blenis, John; Hoffman, Greg; Harvard University NCGC Assay Overview: The mammalian target of rapamycin (mTOR) is an intracellular serine/threonine kinase Aberrant regulation of mTOR signaling plays a causative role in a number of human diseases, including cancer, benign tumors such as lymphangioleiomyomatosis (LAM) and Tuberous Sclerosis Complex (TSC), and metabolic diseases such as diabetes and obesity. This project aims to identify inhibitors of ribosomal protein S6 (rpS6) phosphorylation. The phosphorylation of rpS6 is a key event downstream of mTOR activation. The assay uses a phospho-specific antibody of phospho-rpS6 to detect inhibitors of mTOR activation. Mutations in the Tsc1 and Tsc2 genes are the underlying genetic lesions responsible for TSC, causing constitutive activation of the mTORC1 pathway and leading to profound effects on cell metabolism. Aberrant metabolism in cancer has recently received significant attention as a target to develop therapeutic agents in the treatment of cancer.1 As Tsc2-/- cells have lost the ability to respond to energy and growth factor deprivation, these cells are unable to properly down regulate cellular biosynthetic processes in response to metabolic stress, and are thus extremely sensitive to glucose deprivation-induced death.2 A central goal of this project is to explore the unique cell survival and metabolic properties of cells with Tsc1 or Tsc2 by screening for compounds that selectively target the Tsc2-/- MEFs by screening both Tsc2-/- and WT MEF cell lines. We hope to better understand these aspects of TSC physiology in order to exploit them for therapeutic benefit.
NCGC Acumen Assay Protocol Summary: For quantitative high throughput analysis of mTORC1 signaling, we developed a cell-based assay for immuno-fluorescence based detection of rpS6 phosphorylation on the Acumen Explorer that will be used a platform for the primary small molecule screen. Mouse embryonic fibroblasts (MEFs) are cultured in 1536-well plates using DMEM + 10% FBS. Twenty-four hrs after plating, test compounds (solubilized in DMSO) are delivered and incubated with the cells for 24 hrs at 37 degree Celsius. Following the incubation, media with compound is aspirated and the cells are fixed in 4% paraformaldehyde (PFA) containing PBS + 0.2% TX-100. Next, PFA is aspirated, cells are washed two times with PBS plus 0.2% TX-100 and the cells are blocked for 1 hr at room temperature (blocking buffer: LiCOR Blocking Buffer plus 0.2% TX-100). […] Cells are washed two times with PBS plus 0.2% TX-100, and stained with 10 uM propidium iodide (PI) for 20-25 minutes for cell number measurement (1:500 dilution of Hoescht staining is also added for IN Cell imaging). The plates are scanned on the Acumen Explorer laser scanning instrument (TTP Labtech) using the 488nm laser for simultaneous excitation of the Alexa-488 and PI. […] The normalized phospho-S6 staining is calculated as the ratio of the integrated Alexa 488 intensity divided by the integrated PI intensity for the single concentration rapamycin control (7.5 nM) and DMSO columns. […] Inhibition of the pathway is defined based on the normalized phospho-S6 intensity in rapamycin treated cells. Active cells are defined as those with a normalized phospho-S6 staining above this threshold, and each treatment is reported as the % positive cells in the well, where thresholds are defined by selecting wells with the highest and lowest signal and differentiating between the % non-active and % active populations. In addition to the pathway specific phospho-S6 endpoint, the number of PI stained cells from the Acumen is recorded as a measure of cell viability. The primary screen was performed with a MEF cell line in a defined genetic background, Tsc2-/-, p53-/- cell line stably transfected with an empty vector control (Tsc2-/- MEF).
Potency means the concentration at half of the fitted maximal effect.

Compound | Potency
CCc1cccc(NC(=O)Cn2nc(CC)n3c(cc4cc(C)ccc43)c2=O)c1 | inactive
Cc1ccc2c(=O)c(C(=O)c3cccc(Cl)c3)cn(CC(=O)NCc3ccccc3)c2n1 | inactive
COc1cc(C(=O)Nc2ccc(-n3c(C)nc4ccccc4c3=O)cc2)cc(OC)c1OC | inactive
Cc1cccc(C)c1Nc1c(-c2ccccc2O)nc2ncccn12 | inactive
COc1cc(NC(=O)c2nc3ccccc3nc2C)cc(OC)c1OC | inactive
Cc1ccc(Cl)cc1NC(=O)CCC(=O)N1CC(C)Sc2ccccc21 (stereo unspecified) | inactive
CC1=C(c2ccc(Cl)cc2)S(=O)(=O)N=C1N1CCN(c2cc(C)ccc2C)CC1 | inactive
Cc1cccc(NC(=O)N2CCC(CN3CCc4ccccc4C3)CC2)c1C | inactive
CCc1cccc(NC(=O)c2cnc(N3CCOCC3)c3ccccc23)c1 | inactive
COc1ccc(SCc2cc(=O)c3ccc(C)c(C)c3[nH]2)cc1 | inactive
O=C1CSC2(C(=O)N(Cc3ccccc3)c3ccccc32)N1c1cccc(F)c1 (stereo unspecified) | inactive
COc1ccc(CNC(=O)CSCc2nc(-c3ccccc3F)oc2C)cc1 | inactive
Cc1ccc(-c2cn3c(n2)sc2cc(C(=O)NCCCc4ccccc4)ccc23)cc1 | inactive
CCOC(=O)c1cc(-c2ccccc2)n(-c2cccc(C(=O)Nc3cc(OC)cc(OC)c3)c2)c1C | inactive
COc1ccc(-c2cc(C(F)(F)F)nc(SCC(=O)N(C)Cc3ccccc3)n2)cc1OC | inactive
CN(C)CCCn1c(-c2ccc(Cl)cc2)csc1=Nc1ccccc1 | inactive
Cn1c(=O)c(C(=O)O)nn(-c2ccccc2)c1=O | inactive
CCCCOc1ccc(CN2C(=O)C(=O)c3cc(Br)cc(C)c32)cc1OC | 9.27 µM (active)
Cc1ccc(C(=O)CC2(O)C(=O)N(CCc3ccccc3)c3ccc(Br)cc32)cc1 (stereo unspecified) | inactive
Cc1ccc(Cn2c(=O)n(CCCC(=O)NCc3ccccc3Cl)c(=O)c3ccccc32)cc1 | inactive
Cc1cccc(CCNC(=O)c2ccc3c(c2)nc2n3CCC(C)C2)c1 (stereo unspecified) | inactive
CCNS(=O)(=O)c1cc(-c2nnc(Nc3cccc(C(F)(F)F)c3)c3ccccc23)ccc1C | 18.5 µM (active)
Cc1ccc(C)c(N2CCN(CCCNC(=O)Nc3ccc(Cl)cc3)CC2)c1 | 18.5 µM (active)
CCc1ccc(NC(=O)c2cc(S(=O)(=O)NC3CCCCCC3)ccc2F)cc1 | inactive
COc1ccc2c(Sc3ccc(C)cc3)c(C(=O)NC(C)c3ccccc3)[nH]c2c1 (stereo unspecified) | inactive
CCC(=O)N1CCc2cc(CNC(=O)Nc3ccccc3Cl)ccc21 | inactive

From PubChem BioAssay AID493208 (National Center for Advancing Translational Sciences (NCATS), 2011)
